Laboratory results: PubChem BioAssay AID1159580 (chemical genetic matrix, 2015)
Several values for one entry are separate records, joined by “and”; a condition that tells them apart may be missing. Equal entries are not always repeated. Screen size: about 5,500 compounds; about 2,000 (36%) were called active. About 18% were inconclusive and are not listed. No stated cut-off is given here; in the data, active means normalized growth mostly below about 0.91 (no sharp cut-off); inconclusive means no clear call, values can overlap the other calls; inactive means mostly above about 0.92. The list shows a part of the results.

Assay: chemical genetic growth profiling, strain panel (AID 1159580);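 further: tested at 20 µM; growth read once vehicle control cultures reached saturation at 30 °C; 1 = growth at the plate median or of vehicle wells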
Settings: S. cerevisiae deletion strains, growth OD

Measured: normalized growth

OCC(O)C(O)C(O)C(O)C(O)CO (configuration not stated)
inactive: locus YAL021C, strain ccr4, stronger effect = lower value 0.995 | locus YAL026C, strain drs2, stronger effect = lower value 0.991 | locus YAL030W, strain snc1, stronger effect = lower value 0.99 | locus YBL061C, strain skt5, stronger effect = lower value 0.989 | locus YBR009C, strain hhf1, stronger effect = lower value 1 | locus YBR021W, strain FUR4, stronger effect = lower value 1.02 | locus YBR023C, strain chs3, stronger effect = lower value 0.995 | locus YBR171W, strain sec66, stronger effect = lower value 0.991 | locus YBR229C, strain ROT2, stronger effect = lower value 0.96 | locus YBR231C, strain swc5, stronger effect = lower value 0.991 | locus YBR279W, strain paf1, stronger effect = lower value 0.991 | locus YCL011C, strain gbp2, stronger effect = lower value 0.999 | locus YCL016C, strain dcc1, stronger effect = lower value 0.989 | locus YCL029C, strain bik1, stronger effect = lower value 0.974 | locus YCL061C, strain MRC1, stronger effect = lower value 0.99 | locus YCL069W, strain vba3, stronger effect = lower value 1 | locus YCR088W, strain abp1, stronger effect = lower value 0.989 | locus YDL005C, strain med2, stronger effect = lower value 1 | locus YDL035C, strain GPR1, stronger effect = lower value 1.01 | locus YDL040C, strain nat1, stronger effect = lower value 0.982 | locus YDL074C, strain BRE1, stronger effect = lower value 1.05 | locus YDL101C, strain DUN1, stronger effect = lower value 1.01 | locus YDL185W, strain tfp1, stronger effect = lower value 0.954 | locus YDL192W, strain arf1, stronger effect = lower value 1 | locus YDR001C, strain nth1, stronger effect = lower value 0.99 | locus YDR069C, strain doa4, stronger effect = lower value 0.995 | locus YDR101C, strain arx1, stronger effect = lower value 0.974 | locus YDR137W, strain rgp1, stronger effect = lower value 1.02 | locus YDR159W, strain sac3, stronger effect = lower value 0.98 | locus YDR162C, strain NBP2, stronger effect = lower value 1 | locus YDR195W, strain ref2 0.965 | locus YDR297W, strain sur2, stronger effect = lower value 0.997 | locus YDR318W, strain mcm21, stronger effect = lower value 0.956 | locus YDR334W, strain swr1, stronger effect = lower value 0.987 | locus YDR335W, strain msn5, stronger effect = lower value 0.993 | locus YDR388W, stronger effect = lower value 0.985 | locus YDR392W, strain spt3, stronger effect = lower value 0.99 | locus YDR502C, strain sam2, stronger effect = lower value 1.01 | locus YEL003W, strain gim4, stronger effect = lower value 0.994 | locus YEL037C, strain rad23, stronger effect = lower value 0.992 | locus YEL061C, strain CIN8 (second series), stronger effect = lower value 0.979 | locus YEL061C, strain CIN8, stronger effect = lower value 0.993 | locus YER015W, strain faa2, stronger effect = lower value 0.994 | locus YER016W, strain bim1, stronger effect = lower value 0.983 | locus YER110C, stronger effect = lower value 0.97 | locus YER111C, strain swi4, stronger effect = lower value 0.989 | locus YER155C, strain BEM2 (second series), stronger effect = lower value 0.989 | locus YER155C, strain BEM2, stronger effect = lower value 1 | locus YER167W, strain BCK2, stronger effect = lower value 0.997 | locus YFR010W, strain ubp6, stronger effect = lower value 0.99 | locus YGL078C, strain dbp3, stronger effect = lower value 1.01 | locus YGL086W, strain mad1, stronger effect = lower value 1.01 | locus YGL167C, strain pmr1, stronger effect = lower value 0.996 | locus YGL173C, strain kem1, stronger effect = lower value 1 | locus YGL227W, strain vid30, stronger effect = lower value 0.992 | locus YGL240W, strain doc1, stronger effect = lower value 1 | locus YGL248W, strain PDE1, stronger effect = lower value 1.02 | locus YGL253W, strain hxk2, stronger effect = lower value 0.989 | locus YGR135W, strain pre9, stronger effect = lower value 1.05 | locus YGR252W, strain gcn5, stronger effect = lower value 1.1 | locus YHR013C, strain ard1, stronger effect = lower value 0.981 | locus YHR027C, strain rpn1, stronger effect = lower value 1 | locus YHR030C, strain SLT2, stronger effect = lower value 0.998 and 0.954 | locus YHR079C, strain IRE1 (second series), stronger effect = lower value 0.992 | locus YHR079C, strain IRE1, stronger effect = lower value 0.973 | locus YHR094C, strain hxt1, stronger effect = lower value 0.965 | locus YHR129C, strain ARP1, stronger effect = lower value 1.02 | locus YHR142W, strain chs7, stronger effect = lower value 0.995 | locus YHR200W, strain rpn10, stronger effect = lower value 0.991 | locus YIL066C, strain RNR3, stronger effect = lower value 0.995 | locus YIL073C, strain SPO22, stronger effect = lower value 1.07 | locus YIL125W, strain kgd1, stronger effect = lower value 0.967 | locus YIR030C, strain dcg1, stronger effect = lower value 1.01 | locus YJL092W, strain hpr5, stronger effect = lower value 0.993 | locus YJL095W, strain BCK1 (second series), stronger effect = lower value 0.993 | locus YJL095W, strain BCK1, stronger effect = lower value 1.09 and 0.974 | locus YJL115W, strain asf1, stronger effect = lower value 0.982 | locus YJL129C, strain trk1, stronger effect = lower value 1 | locus YJL134W, strain LCB3, stronger effect = lower value 0.985 | locus YJL154C, strain vps35, stronger effect = lower value 0.991 | locus YJL164C, strain tpk1, stronger effect = lower value 0.994 | locus YJL166W, strain qcr8, stronger effect = lower value 0.996 | locus YJL168C, strain set2, stronger effect = lower value 0.984 | locus YJL187C, strain SWE1 (second series), stronger effect = lower value 1.01 | locus YJL187C, strain SWE1, stronger effect = lower value 1 | locus YJR043C, strain POL32, stronger effect = lower value 1.02 | locus YJR066W, strain TOR1, stronger effect = lower value 0.927
